Active and inactive are the calls of the source. Unless noted, no rule for the calls is given here.
Experiments:
[1] = HepG2 liver cancer cell viability effects, profiling panel, resazurin fluorescence, 24 h, PK04 Diversity Set (AID 1172); conditions: higher = more signal
[2] = basal S. cerevisiae growth modulation, no modifier, primary screen, OD600, strain BY4716, 24 h, basal condition (AID 1173); conditions: OD600, 24 h, higher = more signal, called active from +8 up or from −8 down
[3] = MM1S myeloma cell viability, profiling panel, resazurin fluorescence, basal, 24 h, PK04 Diversity Set (AID 1174); conditions: higher = more signal, called active from +8 up or from −8 down;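 also: MM1S multiple myeloma cell line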
[4] = target: Dihydroorotate dehydrogenase (quinone), mitochondrial (Plasmodium falciparum (isolate 3D7)) (UniProt Q08210); test: PfDHODH enzyme inhibitors, primary screen, biochemical, C-terminal His tag, absorbance 600 nm (AID 1175); conditions: DCIP absorbance 600 nm, higher = more signal, called active from +8 up or from −8 down;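 also: recombinant parasite enzyme with a five histidine tag at its C terminus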
[5] = P. aeruginosa biofilm formation inhibitors, primary screen, strain PAO1, LB-PBS medium, absorbance 600 nm (AID 1176); conditions: P. aeruginosa PAO1 growth/biofilm, A600, 12 h; higher = more signal
[6] = S. cerevisiae RM11-1a growth modifiers, primary screen, strain RM11-1a, OD600, basal, 24 h (AID 1177); conditions: OD600, 24 h, higher = more signal, called active from +8 up or from −8 down;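 also: cultures grown under basal conditions with no added stressor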
[7] = E. coli acrAB mutant growth effects, primary screen, E. coli filamentation inducers, strain DRC39, OD650, 24 h (AID 1178); conditions: higher = more signal, called active from +8 up or from −8 down;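 also: growth measured as culture turbidity by optical density at 650 nm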
[8] = E. coli acrAB mutant growth effects, primary screen, E. coli filamentation inducers, strain DRC39, OD650, 48 h (AID 1179);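 also: screen aims at cell division blockers that make cells filament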; conditions: E. coli DRC39 delta-acrAB growth, higher = more signal, called active from +8 up or from −8 down
[9] = RPMI8226 myeloma cell viability, profiling panel, resazurin fluorescence, basal, 24 h, PK04 Diversity Set (AID 1180); conditions: higher = more signal;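 also: RPMI8826 multiple myeloma cell line at 5000 cells per well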
[10] = target: E3 ubiquitin-protein ligase XIAP (Homo sapiens) (UniProt P98170); test: XIAP binders, primary screen, biophysical, small-molecule microarray, fluorescence 635 nm (AID 1181); conditions: small-molecule microarray binding, higher = more signal;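 also: score merges 667 nm emission and signal to noise over triplicate slides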
[11] = tested on: XIP peptide (Xip251-270) binding; test: small-molecule binders of XIP peptide, primary screen, biochemical, small-molecule microarray, fluorescence 635/667 nm, 0.1 µg/mL protein (AID 1182); conditions: fluorescent protein binding, 635 nm, higher = more signal, called active from +8 up or from −8 down
[12] = tested on: XIP peptide (Xip251-270); test: small-molecule binders of XIP peptide, primary screen, biochemical, small-molecule microarray, fluorescence 635/667 nm, 0.5 µg/mL protein (AID 1183); conditions: small-molecule microarray binding, fluorescence 635 nm; higher = more signal
[13] = Plasmodium falciparum growth inhibition, primary screen, strain 3D7, DAPI fluorescence, 100 nL (AID 1184);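 also: parasites grown inside human red blood cells in medium with human serum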; conditions: P. falciparum 3D7 growth, 3 d, higher = more signal
[14] = target: Homeobox protein Hox-A13 (Mus musculus) (UniProt Q62424); test: inhibitors of HoxA13-DNA binding, primary screen, biochemical, fluorescence polarization, labeled oligonucleotide (AID 1185); conditions: 15 min, higher = more signal, called active from +8 up or from −8 down
[15] = inhibitors of hydroxyurea-induced Chk1 phosphorylation, primary screen, imaging, HeLa, phospho-Chk1 antibody, percent positive cells (AID 1186); conditions: hydroxyurea-induced phospho-Chk1 immunofluorescence imaging, higher = more signal
[16] = inhibitors of hydroxyurea-induced Chk1 phosphorylation, primary screen, imaging, HeLa, phospho-Chk1 nuclear intensity (AID 1187); conditions: hydroxyurea-induced phospho-Chk1 immunofluorescence imaging, higher = more signal

Sequence of Dihydroorotate dehydrogenase (quinone), mitochondrial (Plasmodium falciparum (isolate 3D7)) (Q08210 whole entry, looked up): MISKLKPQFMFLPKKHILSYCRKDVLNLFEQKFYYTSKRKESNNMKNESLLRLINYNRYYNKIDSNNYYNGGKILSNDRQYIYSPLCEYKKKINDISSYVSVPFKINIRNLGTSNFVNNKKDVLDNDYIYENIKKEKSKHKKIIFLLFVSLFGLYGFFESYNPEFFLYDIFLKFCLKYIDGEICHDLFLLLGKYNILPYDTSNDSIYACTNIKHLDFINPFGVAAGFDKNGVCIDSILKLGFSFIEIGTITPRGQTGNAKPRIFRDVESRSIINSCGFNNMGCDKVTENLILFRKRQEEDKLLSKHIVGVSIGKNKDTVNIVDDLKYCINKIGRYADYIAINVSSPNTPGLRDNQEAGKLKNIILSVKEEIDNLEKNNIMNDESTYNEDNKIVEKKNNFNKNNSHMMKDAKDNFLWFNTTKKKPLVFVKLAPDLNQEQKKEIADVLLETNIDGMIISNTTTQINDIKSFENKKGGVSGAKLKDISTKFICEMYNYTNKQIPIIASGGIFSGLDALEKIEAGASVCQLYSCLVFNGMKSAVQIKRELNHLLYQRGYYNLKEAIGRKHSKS
Sequence of E3 ubiquitin-protein ligase XIAP (Homo sapiens) (P98170 whole entry, looked up): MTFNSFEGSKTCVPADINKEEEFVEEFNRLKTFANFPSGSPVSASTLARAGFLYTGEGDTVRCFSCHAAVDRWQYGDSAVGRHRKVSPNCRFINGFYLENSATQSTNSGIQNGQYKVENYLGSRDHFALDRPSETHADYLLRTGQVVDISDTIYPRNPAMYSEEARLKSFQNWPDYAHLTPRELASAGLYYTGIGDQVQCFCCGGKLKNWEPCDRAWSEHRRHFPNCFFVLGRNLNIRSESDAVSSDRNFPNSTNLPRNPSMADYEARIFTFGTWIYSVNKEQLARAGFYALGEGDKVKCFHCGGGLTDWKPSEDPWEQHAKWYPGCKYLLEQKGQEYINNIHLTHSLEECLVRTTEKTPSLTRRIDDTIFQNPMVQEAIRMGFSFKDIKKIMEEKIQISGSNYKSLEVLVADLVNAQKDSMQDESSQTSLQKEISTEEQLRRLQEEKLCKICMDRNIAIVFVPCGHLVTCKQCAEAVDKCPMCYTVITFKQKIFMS
Sequence of Homeobox protein Hox-A13 (Mus musculus) (Q62424 whole entry, looked up): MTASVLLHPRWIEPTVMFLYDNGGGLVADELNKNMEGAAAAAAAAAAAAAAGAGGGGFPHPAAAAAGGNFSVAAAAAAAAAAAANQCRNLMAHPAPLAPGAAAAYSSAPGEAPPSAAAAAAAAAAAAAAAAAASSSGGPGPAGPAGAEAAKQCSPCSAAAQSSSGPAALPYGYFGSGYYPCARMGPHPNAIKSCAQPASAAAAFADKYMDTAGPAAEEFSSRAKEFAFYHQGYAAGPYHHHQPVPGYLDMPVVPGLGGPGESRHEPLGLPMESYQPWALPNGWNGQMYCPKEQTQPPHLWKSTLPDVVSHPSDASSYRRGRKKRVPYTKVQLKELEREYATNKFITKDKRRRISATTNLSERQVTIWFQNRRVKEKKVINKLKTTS

| Compound | z-score [1] | z-score [2] | z-score [3] | composite z-score [4] | z-score [5] | z-score [6] | z-score [7] | z-score [8] | z-score [9] | composite z-score [10] | composite z-score [11] | composite z-score [12] | z-score [13] | z-score [14] | z-score [15] | z-score [16] |
| --- | --- | --- | --- | --- | --- | --- | --- | --- | --- | --- | --- | --- | --- | --- | --- | --- |
| O=C(N1CCOCC1)[C@]1(CCS(=O)(=O)c2ccccc2)N=C(c2ccc(OCCCO)cc2)O[C@@H]1c1ccccc1 | 0.945 | 1.14 (inactive) | 0.564 (inactive) | 2.06 (inactive) | -0.981 (inactive) | 2.17 (inactive) | 2.71 (inactive) | 0.546 (inactive) | 0.413 | 0.0379 | 1.24 (inactive) | 0.717 | -2.21 | -4.54 (inactive) | -0.141 (inactive) | 0.0352 (inactive) |
| C=C[C@@H](CO)NS(=O)(=O)c1ccc(Br)cc1 | 1.4 | -2.03 (inactive) | 1.16 (inactive) | -1.37 (inactive) | 0.193 (inactive) | -2.19 (inactive) | 1.43 (inactive) | 1.16 (inactive) | 0.867 | -0.215 | -0.987 (inactive) | -1.58 | -0.345 | 0.553 (inactive) | -0.734 (inactive) | -0.695 (inactive) |
| COC(=O)[C@]1(Cc2ccccc2N=[N+]=[N-])N=C(c2ccc(OCCCO)cc2)O[C@@H]1c1ccccc1CN=[N+]=[N-] | -4.43 | 1.24 (inactive) | -8.15 (active) | 1.71 (inactive) | 1.16 (inactive) | 1.94 (inactive) | -0.307 (inactive) | -0.609 (inactive) | -7.07 | -0.0277 | 0.11 (inactive) | 0.729 | -1.96 | -1.15 (inactive) | -0.446 (inactive) | -0.437 (inactive) |
